{"source": "PubChem BioAssay AID588382", "about": "(National Center for Advancing Translational Sciences (NCATS), 2011)", "note": "The whole screen tested about 1,300 compounds, of which about 150 (12%) were called active. About 30% were inconclusive and are not listed. The list comes from a sample in which actives are over-represented; it also holds similar structures and randomly drawn compounds. A number with no mark means an inactive call. The call rests on the fitted dose curve; in most records, active means well fitted cell-killing curve with a large enough effect; inconclusive means small, poorly fitted or top-dose-only effect, or effect the other way; inactive means flat fitted curve, though single readings scatter. On the % scale 0 is the no-effect control and ±100 the full control effect; potency means the concentration at half of the fitted maximal effect."}
{"test": "qHTS of small molecules that selectively kill Giardia lamblia: Hit Validation in HepG2 cytotox;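 further: compound exposure lasted overnight at 37 deg C; nearly all actives have a fitted effect of over 55% in size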;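 on activity change, negative = cytotoxicity: viability measured as cellular ATP by ATPLite luminescence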", "details": "cell viability; Potency: HepG2 cytotoxicity; series mostly up to 38.3 µM; activity change, negative = cytotoxicity: at the top concentration", "excerpt": "Giardia lamblia is a human pathogen afflicting impoverished nations, and the most common cause of outbreaks of diarrhea in the United States. Giardia has been classified by the CDC as a category B bioterrorism organism. The favored anti giardiasis drugs in the US are metronidazole or tinidazole, compounds that have undesirable side effects. Moreover, increasing resistance to drug regimes and recurrence are a concern. It is thus clear that alternative drug treatments are needed.\nIn a collaboration between the University of Maryland, College Park and the NIH Chemical Genomics Center, a bioluminescence Giardia viability assay based on the trophozoites' ATP content was developed. This assay is suitable for high throughput screening, and miniaturized the assay for compound screening in 1536-well plates. The goal of the project is to screen the Molecular Libraries Small Molecule Repository (MLSMR) for compounds that selectively kill Giardia trophozoites. This counterscreen looks at the toxicity of the compounds against the human HepG2 cell line.\nNIH Chemical Genomics Center [NCGC]\nNIH Molecular Libraries Probe Centers Network [MLPCN]\nAssay Submitter (PI): Osnat Herzberg, University of Maryland, College Park, MD.\n4 uL of HepG2 cells ae dispensed into white 1536-well plates. They are incubated overnight at 37 deg C and then 23 nL of compounds are transferred to the wells with a pintool. Plates are incubated overnight at 37 deg C. 2 uL of ATPLite is added and the plates are incubated for 15 min at room temperature before they are read on the ViewLux for luminiescence.", "units": {"activity change, negative = cytotoxicity": "%"}}
{"smiles": "O=C(Nc1nc2c(F)cccc2s1)c1ccc([N+](=O)[O-])o1", "activity change, negative = cytotoxicity": -2.51}
{"smiles": "O=C(CCN1C(=O)c2ccccc2C1=O)Nc1ccccc1C(F)(F)F", "activity change, negative = cytotoxicity": 11.6}
{"smiles": "O=[N+]([O-])c1[nH]cnc1/C=C/c1ccccc1", "activity change, negative = cytotoxicity": -0.0224}
{"smiles": "Cc1nc2c(ccc3nc(NC(=O)c4ccc5c(c4)OCCO5)sc32)s1", "Potency": "1.85 µM (active)"}
{"smiles": "[O-][n+]1c2cc(C(F)(F)F)ccc2c2n1CCN=C2c1ccc(Cl)cc1", "activity change, negative = cytotoxicity": 6.18}
{"smiles": "CC(C)CC(=O)Nc1ncc([N+](=O)[O-])s1", "activity change, negative = cytotoxicity": 4.4}
{"smiles": "CC1C/C(=C/c2ccncc2)C(=O)/C(=C/c2ccncc2)C1", "note": "(centres undefined)", "Potency": "2.07 µM (active)"}
{"smiles": "O=[N+]([O-])c1ncn(Cc2c(Cl)cccc2Cl)n1", "activity change, negative = cytotoxicity": 13.7}
{"smiles": "CN1CCN(c2ccc(NC(=O)c3ccc([N+](=O)[O-])o3)cc2Cl)CC1", "Potency": "3.69 µM (active)"}
{"smiles": "O=[N+]([O-])c1ncc(Br)cc1Nc1ccccc1", "activity change, negative = cytotoxicity": 14.2}
{"smiles": "O=C(NNC(=O)c1ccc([N+](=O)[O-])o1)c1ccccc1", "activity change, negative = cytotoxicity": -15}
{"smiles": "O=[N+]([O-])c1nn(-c2ccc3c(c2)OCCO3)n(O)c1=NCc1ccccc1Cl", "activity change, negative = cytotoxicity": 22.4}
{"smiles": "C(=C\\c1nc2ccccc2s1)/c1ccc2c(c1)OCO2", "Potency": "2.07 µM (active)"}
{"smiles": "Cc1ccc2nc(N/N=C\\c3ccc([N+](=O)[O-])o3)nc(-c3ccccc3)c2c1", "activity change, negative = cytotoxicity": -6.52}
{"smiles": "COc1ccc(-n2nc([N+](=O)[O-])c(=NCc3ccc4c(c3)OCO4)n2O)cc1", "activity change, negative = cytotoxicity": 12.6}
{"smiles": "COc1ccccc1C1C([N+](=O)[O-])=CC([N+](=O)[O-])=CN1C", "note": "(centres undefined)", "activity change, negative = cytotoxicity": 15.2}
{"smiles": "O=C(COc1cccnc1[N+](=O)[O-])NCc1ccco1", "activity change, negative = cytotoxicity": 10.7}
{"smiles": "O=C(N/N=C/c1ccc([N+](=O)[O-])o1)c1cn(-c2ccccc2)nc1-c1ccc(F)cc1", "activity change, negative = cytotoxicity": 8.98}
{"smiles": "Cc1oc2cc([N+](=O)[O-])c(O)c([N+](=O)[O-])c2c1C(=O)c1ccc(Cl)cc1", "activity change, negative = cytotoxicity": 26}
{"smiles": "O=C(CNC(=O)c1ccccc1F)N/N=C/c1cc(Br)ccc1OCc1ccccc1", "activity change, negative = cytotoxicity": -8.87}
{"smiles": "O=C(CSc1ccsc1[N+](=O)[O-])NCc1ccccc1", "activity change, negative = cytotoxicity": 23.3}
{"smiles": "O=c1c([N+](=O)[O-])cccn1Cc1ccccc1Cl", "activity change, negative = cytotoxicity": 1.04}
{"smiles": "O=[N+]([O-])c1ccc(CSc2nnc(-c3cnccn3)o2)cc1", "activity change, negative = cytotoxicity": -9}
{"smiles": "CC(C)C(=O)NC(=S)Nc1ccc(S(=O)(=O)N2CCCC2)cc1", "activity change, negative = cytotoxicity": 2.66}
{"smiles": "O=[n+]1c2c(n([O-])c3cc(Br)ccc31)CCCC2", "activity change, negative = cytotoxicity": 6.84}
{"smiles": "COc1ccc2c3n([n+]([O-])c2c1)CCN=C3c1ccc(C)cc1", "activity change, negative = cytotoxicity": 6.07}
{"smiles": "N/C(=N\\O)c1ccc([N+](=O)[O-])s1", "activity change, negative = cytotoxicity": 6.1}
{"smiles": "O=C(NNC(=O)c1cc(-c2ccncc2)nc2ccccc12)c1ccccc1O", "activity change, negative = cytotoxicity": -18.8}
{"smiles": "Clc1ccc2c(N/N=C/c3ccccc3Br)ccnc2c1", "Potency": "14.7 µM (active)"}
